Source: PubChem BioAssay AID651965 (National Center for Advancing Translational Sciences (NCATS), 2013)
The campaign covered roughly 340,000 compounds. About 6,400 (1.9%) were called active. About 4% were inconclusive and are not listed. The sample holds actives, similar compounds and a random draw of the others, so the mix is not that of the screen. Calls follow the shape of the dose curve; as a rule, active = well fitted falling curve with a large enough effect; inconclusive = small, poorly fitted or top-dose-only effect; inactive = no such curve, though single readings can be large or run the other way.

biological target: ATP-dependent Clp protease proteolytic subunit (Bacillus subtilis (strain 168)) (UniProt P80244); assay: qHTS Assay for Activators of ClpP; also: the source files actives as falling curves though it sought activators and does not explain the sign; nearly all actives have a fitted effect of over 65% in size; details: purified B. subtilis ClpP, FRET peptide cleavage, 20 min; series mostly up to 57.5 µM; activity change, negative = active: at the top concentration
How it was run: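 FRET quenching reversal measured ClpP activation: 10 microg/mL B. subtilis ClpP at pH 8 with the FRET-FV decapeptide, read at 430 nm after 320 nm excitation. The 20-min minus 0-min signal was scaled between DMSO/no-enzyme wells and ADEP (5.8 microM final).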
Potency is read from the fitted curve at half-maximal effect.

Row | SMILES | activity change, negative = active | Potency
1 | Cc1ccc(-n2nc(C)c(/C=N/NC(=O)c3cccs3)c2Cl)cc1 | 5.26% (inactive) | 
2 | CCOc1ccc2nc(N3CCCN(C(=O)Nc4ccccc4C)CC3)c(C#N)cc2c1 | -2.23% (inactive) | 
3 | CC(C)(C)OC(=O)c1c(N)n(CCCN2CCCC2=O)c2nc3ccccc3nc12 | 38.4% (inactive) | 
4 | CC(C)(C)C1CCc2c(sc3nc(SCC(N)=O)nc(N)c23)C1 (stereo not given) | -15.5% (inactive) | 
5 | O=C(O)c1ccc(Cn2c(SCc3ccc(F)cc3)nc3ccncc32)cc1 | -6.24% (inactive) | 
6 | O=C(NCCCO)c1nn(-c2ccc(Cl)cc2)nc1CO |  | 14.1 µM (active)
7 | COC(=O)Cc1ccc(OC2(C)CCN(Cc3ccc4c(c3)OCCO4)C2)cc1 (stereo not given) | -7.62% (inactive) | 
8 | C[C@@H]1CN([C@@H](C)CO)C(=O)CCCn2nncc2CO[C@H]1CN(C)Cc1ccc(C(F)(F)F)cc1 | -0.773% (inactive) | 
9 | COc1cccc(NC(=O)CN(C)C(=O)c2cc(Cl)nc3ccccc23)c1 | -5.28% (inactive) | 
10 | COc1cccc(NC(=O)CN2CCN(c3nc(-c4cccc(OC)c4)cs3)CC2)c1 |  | 17.8 µM (active)
11 | Cc1ccc(-c2cn3c(n2)sc2cc(C(=O)NCCCc4ccccc4)ccc23)cc1 |  | 15.8 µM (active)
12 | CCC(=O)Nc1ccc2nc(SCC(=O)N3CCc4ccccc43)sc2c1 | 7.24% (inactive) | 
13 | COCC(C)NC(=O)c1ccc(Cl)c(Cl)c1 (stereo not given) |  | 14.1 µM (active)
14 | C/C(CC(=O)Nc1ccc(N(C)C)cc1)=N\NC(=O)c1ccccc1F | -2.45% (inactive) | 
15 | CCCCNC(=O)c1ccc(-n2c(=S)[nH]c3ccccc3c2=O)cc1 | 0.235% (inactive) | 
16 | COCCNc1ncnc2c1nc1n2CCCC1 | 0.498% (inactive) | 
17 | Cn1c(Nc2ccc(F)cc2)nc2cc(-c3ccsc3)sc2c1=O | -19.8% (inactive) | 
18 | N#Cc1cccc(NC(=O)c2cc(C3CCCCN3C(=O)CCc3ccccc3)on2)c1 (stereo not given) | 0.66% (inactive) | 
19 | CC1(c2cccc([N+](=O)[O-])c2)CC(C)(C)N(C(=O)c2ccccc2)c2ccccc21 (stereo not given) | -0.902% (inactive) | 
20 | Cc1ccc(-n2c(N)c(C(=O)N3CCOCC3)sc2=S)c(C)c1 | 0.999% (inactive) | 
21 | Cc1nc2c(OCc3cccc(Cl)c3)cccn2c1N(C)CC1CC1 | -11.2% (inactive) | 
22 | Cc1nc2cccnc2nc1C | 0.763% (inactive) | 
23 | O=C(Nc1ccc2nc(SCC(=O)N3CCCc4ccccc43)sc2c1)c1ccc(Cl)cc1 |  | 10 µM (active)
24 | CC(O)(c1cccc(F)c1)c1nc(-c2ccc3c(c2)OCO3)cs1 (stereo not given) | -7.59% (inactive) | 
25 | O=C(NCc1cccnc1)c1ccc2nc([C@@H]3O[C@H](CO)[C@H](O)[C@H](O)[C@H]3O)[nH]c2c1 | -4.1% (inactive) | 

Row | SMILES | activity change, negative = active | Potency
26 | CC(C)(C)NC(=O)COc1ccc(CNc2ccc3[nH]c(=O)[nH]c3c2)cc1 |  | 22.4 µM (active)
27 | c1ccc(-c2ccc3c(c2)NC(C2Nc4cc(-c5ccccc5)ccc4O2)O3)cc1 (stereo not given) | -25.4% (inactive) | 
28 | CN(C)c1ccc(C=Nc2ccc(/C=C/c3ccnc4ccccc34)cc2)cc1 | -3.23% (inactive) | 
29 | COc1ccc(OC)c(NC(=O)C2(C)CCN2C(=O)Cc2ccccc2)c1 (stereo not given) | 1.9% (inactive) | 
30 | CCOC(=O)[C@]12CCC=C1N(Cc1ccco1)C(=O)[C@H](CC(=O)NCc1cccc(C(F)(F)F)c1)C2 | -6.96% (inactive) | 
31 | Cc1ccc(-c2ccc(CN3C(C(C)C)C(=O)N(Cc4cn(CCC5OCCO5)nn4)CCS3(=O)=O)cc2)cc1 (stereo not given) | -0.425% (inactive) | 
32 | CN1OC[C@@H]2CN[C@H](c3ccc(-c4ccccc4)cc3)C[C@@H]21 | -2.05% (inactive) | 
33 | COc1ccc(C2=Nc3cc(C)ccc3OC2)cc1 |  | 28.2 µM (active)
34 | CCCc1ccc(C(O)c2ncc(-c3cccc(OC)c3)[nH]2)cc1 (stereo not given) | -0.496% (inactive) | 
35 | CC1Cc2[nH][nH]c(=O)c2C(C2CC2)O1 (stereo not given) | 0.813% (inactive) | 
36 | CCc1nc2ccc(C(=O)N3CCN(S(=O)(=O)CC)CC3)cn2c1N(C=O)CCC(C)C | -1.82% (inactive) | 
37 | Nc1ccc(-c2nnc(-c3ccc(-c4ccccc4)cc3)o2)cc1 |  | 31.6 µM (active)
38 | COc1ccc2sc(-c3ccccc3OC)c(-c3ccc(OCCN4CCCC4)cc3)c2c1 | -7.61% (inactive) | 
39 | CCCCCc1c(-c2cccc(Br)c2)ncn1CCc1ccccc1OC | -26.2% (inactive) | 
40 | O=C1Nc2ccccc2-n2nnnc2C1N1CCN(c2cccc(C(F)(F)F)n2)CC1 (stereo not given) | -20% (inactive) | 
41 | CC(C)CC1C(=O)N(Cc2cn(CC3CCCCC3)nn2)CCS(=O)(=O)N1Cc1ccc(-c2ccc(Cl)cc2)cc1 (stereo not given) | -2.28% (inactive) | 
42 | COCCn1c(SCC(=O)Nc2ccc(F)cc2F)nc2c(c1=O)SCC2 | 1.65% (inactive) | 
43 | Cc1cc(Nc2ccc(C)c(C)c2)n2ncnc2n1 | 0.336% (inactive) | 
44 | O=C(Nc1ccc(N2CCOCC2)cc1)c1cccc2c(-c3ccc(F)c(F)c3)coc12 | 24.2% (inactive) | 
45 | CN(C)CCCn1c(N)c(C#N)c2nc(C#N)c(C#N)nc21 | -15.7% (inactive) | 
46 | Cc1cc2cc3n(c2nn1)N=C(Cl)CC3 | 4.2% (inactive) | 
47 | O=C1/C(=C/c2ccc3c(c2)OCO3)CCC/C1=C\c1ccc2c(c1)OCO2 |  | 28.2 µM (active)
48 | CC(C)c1nc(N2CCOCC2)c(C#N)c2c1COC(C)(C)C2 |  | 15.8 µM (active)
49 | O=C(Nc1ccn(Cc2ccccc2F)n1)c1ccc(COc2ccc(Cl)cc2Cl)o1 | -17.4% (inactive) | 
50 | CC(=O)C[C@@H]1OC[C@H](CO)N1S(=O)(=O)c1ccc(C)cc1 | 0.114% (inactive) | 

Row | SMILES | activity change, negative = active | Potency
51 | O=c1c2[nH]c3ccc(Cl)cc3c2ncn1Cc1ccccn1 | -14.7% (inactive) | 
52 | CC=CCn1c(SCCCc2ccccc2)nc2c1c(=O)[nH]c(=O)n2C | -0.218% (inactive) | 
53 | COc1ccc(-c2[nH]nc(-c3ccccc3)c2-c2nc3ccccc3[nH]2)cc1 |  | 25.1 µM (active)
54 | CCOC(=O)[C@]12CCCC=C1N(Cc1ccc3c(c1)OCO3)C(=O)[C@H](CC(=O)N1CCN(C(=O)c3ccco3)CC1)C2 | -3.46% (inactive) | 
55 | O=C(COc1ccc2c3c(c(=O)oc2c1)CCCC3)NCC(O)c1ccccc1 (stereo not given) | 3.98% (inactive) | 
56 | O=C1NC[C@H](CCCCN2C[C@H](Cc3ccccc3)N(Cc3ccccc3)C(=O)C2=O)N(CCc2ccc(O)cc2)C1=O | 1.04% (inactive) | 
57 | CCn1c(=O)c(C(=O)NCc2ccc3c(c2)OCO3)c(O)c2ccccc21 | -2.41% (inactive) | 
58 | COC(=O)c1c(NC(=O)c2ccc(Cl)c(Cl)c2)sc2c1CCCC2 | -1.63% (inactive) | 
59 | O=C(Nc1ccccc1)N1CCN(C2c3ccccc3-c3ccccc32)CC1 |  | 31.6 µM (active)
60 | C=CCOc1ccccc1CNn1c(C)n[nH]c1=S | -5.37% (inactive) | 
61 | Cn1c(=NC(=O)c2ccc3c(c2)OCCO3)sc2cc(S(C)(=O)=O)ccc21 |  | 12.6 µM (active)
62 | OC[C@@H]1CN(Cc2ccc(F)cc2)C[C@H](n2cnc3c(NC4CCCC4)ncnc32)O1 | -1.01% (inactive) | 
63 | CCCCC[C@@H]1C=C(C(=O)OCC)[C@H](c2ccccc2)N1S(=O)(=O)c1ccc(C)cc1 | -13.2% (inactive) | 
64 | CCCOc1ccc(-c2cccc(NS(=O)(=O)c3ccccc3)c2)nn1 | -0.0705% (inactive) | 
65 | CCOC(=O)C1=CC[C@@H](c2ccccc2)N(S(=O)(=O)c2ccc(C)cc2)[C@H]1c1cccc(OC)c1 | -0.37% (inactive) | 
66 | CCCCNC(=O)c1nc(C2CCN(S(=O)(=O)c3ccc(F)c(F)c3)CC2)oc1-c1cccc(C(F)(F)F)c1 | -16.5% (inactive) | 
67 | Cc1cc(N2CCN(S(=O)(=O)c3ccc(C)c(C)c3)CC2)c2ccccc2n1 | -5.15% (inactive) | 
68 | COc1ccc(-n2c(-c3ccc(Cl)cc3)n[nH]c2=S)c(OC)c1 | -16.5% (inactive) | 
69 | CCOC(=O)c1ccn(-c2nc(-c3ccco3)cc(C(F)(F)F)n2)n1 | 5.18% (inactive) | 
70 | Cn1c(CNC(=O)C(C)(C)C)nc2ccccc21 | 0.269% (inactive) | 
71 | Cc1cccc(CSc2nc3ccncc3n2Cc2ccc(C(=O)O)cc2)c1 | -15.8% (inactive) | 
72 | COC(=O)c1ccc(Sc2ccc(F)cc2)c(N)c1 |  | 28.2 µM (active)
73 | Cc1cc(OCCCN2CCN(Cc3ccccc3)CC2)ccc1[N+](=O)[O-] | 2.82% (inactive) | 
74 | COc1ccc(C2CC(c3cccs3)=NN2C(=O)COC(=O)c2cc3ccccc3cc2O)cc1OC (stereo not given) | -1.29% (inactive) | 
75 | CC(C)C(=O)Nc1ccc2oc(=O)ccc2c1 |  | 35.5 µM (active)

Row | SMILES | activity change, negative = active | Potency
76 | CC1(Oc2cccc(F)c2)CCN(Cc2ccccc2OC(F)F)C1 (stereo not given) | 0.0673% (inactive) | 
77 | CC(C)c1cc(C(N)=O)c(NC(=O)c2cccc(COc3ccc(Br)cc3)c2)s1 |  | 25.1 µM (active)
78 | CC(C)(C)Cc1c(C2CCCCC2)nc2ccc(Br)cn12 | -1.44% (inactive) | 
79 | COC(=O)CSc1nc(C)c2ccc(OC)cc2n1 |  | 25.1 µM (active)
80 | COc1cccc(-c2nc3nc(C)cc(C)n3c2NC2CCCCC2)c1 | -3.3% (inactive) | 
81 | Nc1nc(CSc2nnnn2-c2ccccc2)nc(Nc2ccccc2)n1 | -2.32% (inactive) | 
82 | CN(C)CCNC(=O)c1cccc(-c2cnc3c(NC=O)cc(-c4cccc(C(F)(F)F)c4)cn23)c1 | -17.7% (inactive) | 
83 | CC(C)(C)c1nc2ccccc2c(=O)n1N1C(=O)c2ccccc2C1=O | -0.149% (inactive) | 
84 | CCc1ccc(-c2cc(C(=O)NN3CCN(C)CC3)c3ccccc3n2)cc1 |  | 31.6 µM (active)
85 | CC[C@@H]1CC2=C(C(=O)OC(C)(C)O2)[C@@H](CC)O1 | -1.94% (inactive) | 
86 | CN(C)C1CN(Cc2cn(Cc3ccccc3)nn2)S(=O)(=O)C1 (stereo not given) | 1.81% (inactive) | 
87 | CCn1nc(C(=O)NNS(=O)(=O)c2cc(/C=C/C(=O)O)cc(OC)c2OC)c2ccccc2c1=O |  | 5.62 µM (active)
88 | C[N+]1(CC(=O)c2cccs2)CCOCC1 | 1.49% (inactive) | 
89 | O=C(/C=C/c1ccc(Cl)cc1)Nc1ccc(S(=O)(=O)Nc2ncccn2)cc1 | 1.87% (inactive) | 
90 | O=C(O)c1ccc(/C=N/NC(=O)c2ccc(Br)cc2)cc1 | -2.02% (inactive) | 
91 | O=C(OC1CC2CC1[C@H]1CCCCN1C2=O)N1CCOCC1 (stereo not given in full) | 1.07% (inactive) | 
92 | CN(C(=O)CN1CCN(c2cc(-c3ccc(OCc4ccccc4)cc3)ncn2)CC1)c1ccccc1 | -2.81% (inactive) | 
93 | CSc1ccccc1-c1nnc(NC(=O)c2ccc3c(c2)OCCO3)o1 | 4.31% (inactive) | 
94 | CN(C)CCCOc1ccc(-c2ccc3nccn3c2)cn1 | -24.3% (inactive) | 
95 | COc1ccc(CCCNC(=O)C2Cc3c(-c4cccc(C(N)=O)c4)ccnc3O2)cc1 (stereo not given) | -4.14% (inactive) | 
96 | CCNC(=O)N1CCN(S(=O)(=O)c2ccc3c(c2)OCCCO3)CC1 | -0.0478% (inactive) | 
97 | Cc1ccc2[nH]c3c(=O)n(Cc4ccccn4)cnc3c2c1 |  | 31.6 µM (active)
98 | O=C1CC2(CCCC2)Oc2ccc(Cl)cc21 | 4.22% (inactive) | 
99 | O=C(Nc1ccc([N+](=O)[O-])cc1)c1cnn2c1NC(=C1CC1)C=C2C(F)F | 1.47% (inactive) | 
100 | O=C(CC[C@H]1O[C@@H](n2ccc(=O)[nH]c2=O)[C@H](O)[C@@H]1O)N[C@H](Cc1ccccc1)C(=O)NCc1ccco1 | -1.61% (inactive) | 
